Results taken from PubChem BioAssay (NCI).
Compounds without any hit were thinned out: in the full panel of roughly 79,000, 15% have a hit. A number with no mark means an inactive call. Active and inactive are the calls of the source. Cut-off read from the data, not from the text of the source: active = growth inhibition above about 70%; inactive = the rest.

Legend:
[1] = NCI Yeast Anticancer Drug Screen. Data for the rad50 strain (AID 155);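 note: 0% = growth of vehicle-only cultures of the same strain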; conditions: S. cerevisiae rad50 strain growth inhibition; at 50.0 µM; stronger effect = higher value
Method in brief: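 Readout: growth inhibition relative to vehicle-treated cultures. Compound exposure was carried out in a genetically defined yeast strain deficient in DNA damage repair.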

[2] = NCI Yeast Anticancer Drug Screen. Data for the mec2-1 strain (AID 157); conditions: S. cerevisiae mec2-1 strain, at 50.0 µM, stronger effect = higher value
Method in brief: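 Test agents were screened against the mec2-1 yeast strain, with defined DNA repair or cell cycle alteration. Growth was scored as inhibition against vehicle-only controls.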

[3] = NCI Yeast Anticancer Drug Screen. Data for the sgs1 mgt1 strain (AID 161);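 note: 0% = growth of cultures given vehicle only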; conditions: S. cerevisiae sgs1 mgt1 strain, at 50.0 µM, stronger effect = higher value
Method in brief: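 Inhibition of yeast growth, normalised to vehicle-treated controls, is reported for a strain bearing genetic alterations in DNA damage repair.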

[4] = NCI Yeast Anticancer Drug Screen. Data for the cln2 rad14 strain (AID 165);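 note: 0% = growth equal to vehicle treated cultures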; conditions: S. cerevisiae cln2 rad14 strain, at 50.0 µM, stronger effect = higher value
Method in brief: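 Growth of compound-exposed yeast (cln2 rad14 genotype) measured and expressed as inhibition relative to vehicle.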

[5] = NCI Yeast Anticancer Drug Screen. Data for the bub3 strain (AID 167); conditions: S. cerevisiae bub3 mutant strain, at 50.0 µM, stronger effect = higher value
Method in brief: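 Readout: yeast growth inhibition, expressed relative to vehicle-only wells. The test organism is a mutant strain from a panel with lesions in DNA repair or checkpoint genes.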

[6] = NCI Yeast Anticancer Drug Screen. Data for the mlh1 rad18 strain (AID 175); conditions: S. cerevisiae mlh1 rad18 strain growth inhibition; at 50.0 µM; stronger effect = higher value
Method in brief: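 In this whole-cell yeast screen, a strain with altered DNA damage repair is challenged with compound, and its growth is measured against matched vehicle-treated controls.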

| SMILES | growth inhibition [1] | growth inhibition [2] | growth inhibition [3] | growth inhibition [4] | growth inhibition [5] | growth inhibition [6] |
| --- | --- | --- | --- | --- | --- | --- |
| Nc1nc(N)c2cc(S(=O)(=O)c3ccc(Cl)cc3)ccc2n1 | 21.9% | 36.1% | 12.5% | -12.2% | 17.8% | 28.6% |
| O=C(/C=C/c1ccccc1)Oc1ccccc1 | 3.45% | 5.55% | 1.5% | -19.9% | 23.8% | -4.85% |
| CC1(C)OCC(C2OC3OC(C)(C)OC3/C2=N/NC(=O)c2cc3cc(OCc4ccccc4)ccc3[nH]2)O1 (stereo unspecified) | 82.5% (active) | 90.8% (active) | 39.6% | 92.2% (active) | 84.3% (active) | 86% (active) |
| CCOC(=O)C(=O)SCC(NC(=O)OCc1ccccc1)C(=O)O (stereo unspecified) | -12.9% | -4.95% | 11.7% | -1.95% | 7.75% | -12.2% |
| CCOC(=O)C(N=Nc1ccc(C)cc1Br)C(C)=O (stereo unspecified) | 16.2% | 13.9% | 24.9% | 15.6% | 22.4% | 24.1% |
| Cc1cccc(NC(=O)Oc2ccc(Nc3ccccc3)cc2)c1 | 6.6% | 38.5% | 40.2% | 12.3% | 62% | 50.4% |
| C/C(=N\NC(=O)c1ccncc1)c1ccccc1Cl | -23.3% | -23.9% | -16.1% | -13.3% | -75.8% | -17.4% |
| O=[N+]([O-])c1ccc(Cl)c(OCCCBr)c1 | 10.3% | 39.5% | 48.6% | 14.9% | 57.2% | 70.3% (active) |
| COc1ccc(C(=O)O[C@H]2[C@@H]3C=CO[C@@H](OC4OC(CO)C(O)C(O)C4O)[C@@H]3[C@@]3(CO)O[C@@H]23)cc1O (stereo partly specified) | 31.9% | 23.9% | -3.4% | 11.7% | 34.3% | 38.6% |
| O=S(=O)(O)c1cc(O)c2ccc3c(S(=O)(=O)O)cc(S(=O)(=O)O)c4ccc1c2c34 | -11.7% | -23.1% | -2.85% | 6.8% | 10.6% | 3.75% |
| COc1ccc2c(c1)NC(c1ccccc1C(=O)O)c1cccn1-2 (stereo unspecified) | 0.55% | -20.9% | 12.3% | 5.75% | 23.6% | 5.6% |
| CCCCCCCCCCCCCCCCCC(=O)Oc1ccc(OCc2ccccc2)cc1 | -13.5% | -25.6% | -11.4% | 16.2% | -11.4% | -16.6% |
| O=CNCCNC=O | 0.05% | -2.25% | -15% | -12.7% | 0.65% | -1.85% |
| O=NN(CCCl)C(=O)N[C@H]1CCC[C@@H](O)C1 | 5.85% | -3.35% | -6.2% | -42.9% | -15.2% | 6% |
| CC(C)OCCCN(Cn1c(=S)sc2ccccc21)Cn1c(=S)sc2ccccc21 | 66.8% | 54.6% | 85.9% (active) | 42.8% | 39.2% | 55.6% |
| C/C(=N\N=C(/C)c1ccc(N)cc1)c1ccc(N)cc1 | 15.9% | 5% | 1.9% | -3.3% | 13.9% | 9% |
| N=C1C(=O)C(=N)c2ccccc2-c2ccccc21 | -31% | -48.8% | -14.7% | -0.05% | -36.6% | -23.9% |
| CC(=O)N1N=C(c2ccc(OCC(O)CN3CCN(CC(O)COc4ccc(C5=NN(C(C)=O)C(c6ccccc6)C5)cc4)CC3)cc2)CC1c1ccccc1 (stereo unspecified) | -30.6% | -25.9% | -8.85% | -30.4% | -25.9% | -3.8% |
| CC1(CC2(C)SCCCS2)SCCCS1 | -1.1% | -7.55% | 10.7% | -2.35% | -5.8% | 7.8% |
| Cc1ccccc1NC(=O)Cc1csc2[n+]1C(=O)/C(=C\c1ccc3c(c1)OCO3)S2 | 22.9% | 7.6% | 17.9% | 3% | 11.2% | 7% |
| Cc1ccc(CSC(=S)NNc2ccccc2)cc1C | -28.6% | -44.3% | -2.15% | -13.6% | -32.6% | -35.8% |

| SMILES | growth inhibition [1] | growth inhibition [2] | growth inhibition [3] | growth inhibition [4] | growth inhibition [5] | growth inhibition [6] |
| --- | --- | --- | --- | --- | --- | --- |
| COC(=O)C1=NC(=O)C(C#N)=C(C(=O)OC)C1(C(=O)c1ccc(OC)cc1)c1ccc(OC)cc1 (stereo unspecified) | -39.9% | 3.7% | -9.15% | 13.8% | 11.9% | -12.1% |
| CCCCCCn1cnc2c(=S)nc[nH]c21 | 24.6% | 8.35% | 10.8% | 7.45% | -0.65% | 12.8% |
| O=C(O)c1ccc(-c2c3ccc(=O)cc-3oc3cc(O)ccc23)cc1 | 18% | -30.1% | 6.05% | 22.1% | 23.9% | 20.4% |
| CCOP(=O)(O)C1CC2C3CC=C4CC(O)CCC4(C)C3CCC2(C)C1C(C)=O (stereo unspecified) | 15.9% | -3.25% | -0.55% | -14.4% | -2% | 3.5% |
| Cc1[nH]n(-c2ncc(C#N)c(=O)[nH]2)c(=O)c1CCO | -8.75% | -34.1% | -16% | -31.9% | -11.8% | -71.3% |
| O=c1[nH]c2nc3ccccc3c(=O)n2/c1=C/c1ccco1 | 30.2% | 16.8% | 5.5% | 20.2% | 23.1% | 3.95% |
| CCC(=O)Cc1ccc(OC)c(OC)c1 | -0.3% | -3.5% | 19.6% | 7.3% | 9.35% | 2.5% |
| CC(=O)Oc1cc(C(C)C)ccc1C | 26.7% | -3.75% | 18.1% | -1.4% | 0% | 15.4% |
| CC1CCC2C1(C)CCC1C2(C)CCC2(C)C3CC(C)(C)CCC3(C)CCC12C (stereo unspecified) | -9.45% | -35.8% | -12.8% | 1.6% | -26.4% | -11.2% |
| CCOC(=O)CCC(NC1=C(Cl)C(=O)c2ccccc2C1=O)C(=O)O (stereo unspecified) | 12.2% | 2.15% | 20.4% | -63.1% | 0.15% | 24.9% |
| O=C1c2ccccc2C(=O)c2c(Nc3ccc4c5c(cccc35)C(=O)c3ccccc3-4)cccc21 | 23.1% | 6.25% | -14.2% | -31.7% | -8.4% | 13.2% |
| O=c1[nH]c(=O)c2nc3cc(-c4ccc5nc6[nH]c(=O)[nH]c(=O)c6nc5c4)ccc3nc2[nH]1 | 14.2% | 12.1% | 12.4% | 54% | 2.65% | 7% |
| COC(=O)NC1CCCCC1 | -2.5% | -13.8% | -4.6% | 20.6% | -8.2% | -6.35% |
| O=C(COc1ccc(Cl)c(Cl)c1)NCc1cccc(Cl)c1 | 6.1% | -8.65% | -1.7% | -2.85% | 36.4% | 30.9% |
| Cc1ccc(NC2=CC(=O)c3ccccc3C2=O)cc1 | 22.4% | 6.45% | 17.8% | -26.9% | 13.8% | 9.45% |
| COc1cc2cc(OC)c3cc4c(cc3c2c(OC)c1OC)OCO4 | 12.2% | 11.1% | 19.2% | 7.3% | 6.6% | 5.65% |
| BrC1C2CC/C=C\CCC12 (stereo unspecified) | 43.9% | 22.7% | 10.9% | 11.6% | 18% | 13.9% |
| COc1cc2ccc3c4c(OC)cc5c(c4c[n+](C)c3c2cc1OC)OCO5 | 88% (active) | 91.3% (active) | 88.3% (active) | 88.7% (active) | 90% (active) | 87.2% (active) |
| CC(C)(C)C1=CC(=O)C(C#N)(C(C)(C)C)C1=O (stereo unspecified) | 11.2% | -5.7% | 7.15% | -36% | 1.6% | 6.55% |
| CN/N=C(\C(=O)Nc1ccc(C)c(C)c1)C(C(=O)OC)c1nc2ccc([N+](=O)[O-])cc2[nH]c1=O (stereo unspecified) | -42.9% | 2.7% | -19.1% | 19.3% | -1.25% | -18.2% |
